Common to all, as to assay: DAPPL (digital affinity profiling via proximity ligation, sequencing); 10 mM Tris-HCl pH 7.5, 50 mM NaCl, 1 mM DTT, 4% glycerol, room temperature, 30 min; GST-TFs on glutathione beads, 16-mer random dsDNA library, 0.1% formaldehyde crosslink after washing; high values mean tight binding
What all share (settings): protein: recombinant; tags: N-terminal GST; dsDNA, one strand shown

The target in one assay is T1, FLI1 (Homo sapiens, UniProt Q01543 1-452).
T1 sequence: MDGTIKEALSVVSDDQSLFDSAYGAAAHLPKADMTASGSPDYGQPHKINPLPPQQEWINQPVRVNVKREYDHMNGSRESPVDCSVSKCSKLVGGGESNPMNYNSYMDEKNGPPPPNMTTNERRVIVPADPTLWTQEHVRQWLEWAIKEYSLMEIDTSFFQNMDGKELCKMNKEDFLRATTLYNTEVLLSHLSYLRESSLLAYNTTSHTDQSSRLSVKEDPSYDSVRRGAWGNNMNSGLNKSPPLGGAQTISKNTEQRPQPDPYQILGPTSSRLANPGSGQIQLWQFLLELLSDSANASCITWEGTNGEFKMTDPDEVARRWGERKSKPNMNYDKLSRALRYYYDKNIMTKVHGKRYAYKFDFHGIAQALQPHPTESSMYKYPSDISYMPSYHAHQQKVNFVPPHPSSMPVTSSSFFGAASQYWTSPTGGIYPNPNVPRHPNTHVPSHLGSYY
Summed up: (§1)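 A tag-only sample was pooled with DNA-barcoded human transcription factors that had been expressed in yeast as GST fusions and captured on glutathione beads. The pools were incubated for 30 min at room temperature with 200 nmole of a random double-stranded 16-mer DNA library in Tris/NaCl/DTT/glycerol buffer, then washed, crosslinked with 0.1% formaldehyde, proximity-ligated (BsaI/T4 ligase, 1 h, 37 °C), PCR-amplified and sequenced on an Illumina NextSeq500. Binding signal is each hexamer's read frequency for a factor divided by its frequency for the tag-only sample.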

A further assay has as its target T2, ELK1 (Homo sapiens, UniProt P19419 1-428).
T2 sequence: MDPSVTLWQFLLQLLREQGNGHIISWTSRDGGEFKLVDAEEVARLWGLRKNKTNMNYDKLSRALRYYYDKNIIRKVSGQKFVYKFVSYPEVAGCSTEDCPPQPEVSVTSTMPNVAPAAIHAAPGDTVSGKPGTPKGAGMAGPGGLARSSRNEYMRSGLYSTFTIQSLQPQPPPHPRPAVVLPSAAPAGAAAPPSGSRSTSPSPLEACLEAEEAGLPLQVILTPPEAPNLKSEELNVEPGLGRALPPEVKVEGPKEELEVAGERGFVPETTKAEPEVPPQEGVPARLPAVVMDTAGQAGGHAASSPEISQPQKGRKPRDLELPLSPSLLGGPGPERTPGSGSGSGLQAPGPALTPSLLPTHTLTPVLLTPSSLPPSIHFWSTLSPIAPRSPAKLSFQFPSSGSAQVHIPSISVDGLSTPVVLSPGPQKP
Summed up:
as §1

The target in a further assay is T3, GABPA (Homo sapiens, UniProt Q06546 1-454).
T3 sequence: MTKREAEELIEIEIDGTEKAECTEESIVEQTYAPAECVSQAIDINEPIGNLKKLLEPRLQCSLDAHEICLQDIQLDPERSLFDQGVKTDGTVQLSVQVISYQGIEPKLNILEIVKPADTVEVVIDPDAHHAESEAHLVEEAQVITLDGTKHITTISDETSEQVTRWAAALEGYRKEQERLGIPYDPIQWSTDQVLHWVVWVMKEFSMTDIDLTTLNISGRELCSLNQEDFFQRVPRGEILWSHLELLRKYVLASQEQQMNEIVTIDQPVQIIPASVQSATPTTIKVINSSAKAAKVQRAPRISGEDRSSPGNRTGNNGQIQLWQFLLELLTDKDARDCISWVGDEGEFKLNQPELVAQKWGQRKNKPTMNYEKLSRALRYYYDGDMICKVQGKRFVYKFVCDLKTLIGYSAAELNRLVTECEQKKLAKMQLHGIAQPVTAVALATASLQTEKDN
In outline: as §1

In the next assay the target is T4, ERG (Homo sapiens, UniProt P11308 1-479).
T4 sequence: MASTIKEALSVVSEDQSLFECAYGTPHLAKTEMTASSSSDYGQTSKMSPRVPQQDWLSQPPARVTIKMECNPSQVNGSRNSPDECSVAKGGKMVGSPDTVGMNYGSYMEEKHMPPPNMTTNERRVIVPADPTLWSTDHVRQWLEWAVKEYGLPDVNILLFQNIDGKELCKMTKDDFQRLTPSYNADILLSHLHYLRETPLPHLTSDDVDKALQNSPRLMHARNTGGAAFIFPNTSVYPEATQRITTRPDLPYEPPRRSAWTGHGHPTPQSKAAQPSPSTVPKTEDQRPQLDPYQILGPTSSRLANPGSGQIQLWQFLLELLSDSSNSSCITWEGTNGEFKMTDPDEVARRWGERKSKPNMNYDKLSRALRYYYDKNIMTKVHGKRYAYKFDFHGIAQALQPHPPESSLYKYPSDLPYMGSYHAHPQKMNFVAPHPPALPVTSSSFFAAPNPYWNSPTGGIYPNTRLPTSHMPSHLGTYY
In outline: as §1

For the next assay, the target named is ELF1 (Homo sapiens, UniProt P32519 1-619). In outline:
as §1

The target in another assay is T5, EHF (Homo sapiens, UniProt Q9NZC4 1-300).
T5 sequence: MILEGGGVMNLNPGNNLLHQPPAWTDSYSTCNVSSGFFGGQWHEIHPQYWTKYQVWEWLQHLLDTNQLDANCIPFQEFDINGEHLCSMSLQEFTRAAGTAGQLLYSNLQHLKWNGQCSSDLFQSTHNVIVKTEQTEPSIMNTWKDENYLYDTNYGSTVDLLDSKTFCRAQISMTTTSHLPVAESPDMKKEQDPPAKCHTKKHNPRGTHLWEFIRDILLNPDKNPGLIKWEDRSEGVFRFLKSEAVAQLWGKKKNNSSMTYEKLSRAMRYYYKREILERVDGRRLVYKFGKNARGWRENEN
In outline:
as §1

A further assay concerns the target SPI1 (Homo sapiens, UniProt P17947 1-270). Summed up:
as §1

Another assay concerns the target SPIB (Homo sapiens, UniProt Q01892 1-262). Summed up:
as §1

The next assay has as its target T6, ELK3 (Homo sapiens, UniProt P41970 1-407).
T6 sequence: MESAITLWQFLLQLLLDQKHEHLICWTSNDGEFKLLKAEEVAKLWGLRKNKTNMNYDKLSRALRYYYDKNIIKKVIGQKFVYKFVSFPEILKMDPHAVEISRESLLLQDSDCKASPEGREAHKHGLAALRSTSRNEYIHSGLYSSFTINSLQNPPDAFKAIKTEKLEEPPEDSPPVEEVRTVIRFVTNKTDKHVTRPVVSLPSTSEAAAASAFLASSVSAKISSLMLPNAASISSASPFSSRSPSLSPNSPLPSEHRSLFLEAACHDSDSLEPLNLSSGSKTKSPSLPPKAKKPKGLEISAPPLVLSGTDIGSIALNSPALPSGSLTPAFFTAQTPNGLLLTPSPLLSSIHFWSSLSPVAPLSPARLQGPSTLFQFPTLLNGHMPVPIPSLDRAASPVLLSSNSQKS
Summed up:
as §1

ELF1, sequence (P32519 whole entry): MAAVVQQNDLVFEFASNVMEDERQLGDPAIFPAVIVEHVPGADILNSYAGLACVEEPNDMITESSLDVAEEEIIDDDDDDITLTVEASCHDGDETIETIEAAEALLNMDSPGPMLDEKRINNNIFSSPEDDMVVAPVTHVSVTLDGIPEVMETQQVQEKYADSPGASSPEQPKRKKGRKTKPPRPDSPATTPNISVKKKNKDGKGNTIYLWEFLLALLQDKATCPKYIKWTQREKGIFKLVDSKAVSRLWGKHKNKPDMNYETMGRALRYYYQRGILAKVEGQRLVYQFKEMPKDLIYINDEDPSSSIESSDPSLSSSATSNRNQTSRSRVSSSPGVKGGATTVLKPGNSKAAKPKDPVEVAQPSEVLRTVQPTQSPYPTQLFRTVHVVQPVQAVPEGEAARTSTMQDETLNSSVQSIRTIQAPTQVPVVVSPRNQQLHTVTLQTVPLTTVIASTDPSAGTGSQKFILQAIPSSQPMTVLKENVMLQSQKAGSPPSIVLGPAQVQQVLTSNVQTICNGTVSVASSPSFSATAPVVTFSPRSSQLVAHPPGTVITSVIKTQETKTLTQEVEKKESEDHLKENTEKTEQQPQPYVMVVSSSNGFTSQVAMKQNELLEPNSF
SPIB, sequence (Q01892 whole entry): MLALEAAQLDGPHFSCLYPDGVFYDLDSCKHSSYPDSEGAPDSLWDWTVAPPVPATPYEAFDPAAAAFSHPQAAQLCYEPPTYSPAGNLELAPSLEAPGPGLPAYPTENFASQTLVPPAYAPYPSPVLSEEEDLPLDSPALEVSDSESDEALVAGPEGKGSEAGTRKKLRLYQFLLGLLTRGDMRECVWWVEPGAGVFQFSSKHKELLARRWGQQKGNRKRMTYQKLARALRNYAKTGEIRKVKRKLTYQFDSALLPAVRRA

For TGCTAG, the binding signal with FLI1 was 1.11 fold enrichment (6-mer frequency, TF over GST control); with ELK1, 1.08 fold enrichment (6-mer frequency, TF over GST control); in the assay with GABPA, 1.08 fold enrichment (6-mer frequency, TF over GST control); in the assay with ERG, 1.11 fold enrichment (6-mer frequency, TF over GST control); with ELF1 it was 1.16 fold enrichment (6-mer frequency, TF over GST control); in the assay with EHF, 1.1 fold enrichment (6-mer frequency, TF over GST control). The binding signal in the assay with SPI1 is 1.2 fold enrichment (6-mer frequency, TF over GST control); with SPIB it was 1.19 fold enrichment (6-mer frequency, TF over GST control); with ELK3, 1.03 fold enrichment (6-mer frequency, TF over GST control).
Take TTTGTA: the binding signal is 1.64 fold enrichment (6-mer frequency, TF over GST control) in the assay with FLI1; 1.47 fold enrichment (6-mer frequency, TF over GST control) with ELK1; 1.48 fold enrichment (6-mer frequency, TF over GST control) in the assay with GABPA; 1.53 fold enrichment (6-mer frequency, TF over GST control) with ERG; 1.56 fold enrichment (6-mer frequency, TF over GST control) in the assay with ELF1; 1.55 fold enrichment (6-mer frequency, TF over GST control) with EHF. For the same sequence, the binding signal was 1.54 fold enrichment (6-mer frequency, TF over GST control) with SPI1; 1.65 fold enrichment (6-mer frequency, TF over GST control) with SPIB; 1.51 fold enrichment (6-mer frequency, TF over GST control) with ELK3.
ATTGAC: the binding signal with FLI1 is 1.18 fold enrichment (6-mer frequency, TF over GST control); in the assay with ELK1 it was 1.21 fold enrichment (6-mer frequency, TF over GST control); in the assay with GABPA, 1.22 fold enrichment (6-mer frequency, TF over GST control); in the assay with ERG, 1.19 fold enrichment (6-mer frequency, TF over GST control); with ELF1, 1.19 fold enrichment (6-mer frequency, TF over GST control); with EHF, 1.22 fold enrichment (6-mer frequency, TF over GST control). Moreover, the binding signal was 1.14 fold enrichment (6-mer frequency, TF over GST control) with SPI1; 1.2 fold enrichment (6-mer frequency, TF over GST control) with SPIB; 1.16 fold enrichment (6-mer frequency, TF over GST control) with ELK3.
For CAAAAA, the binding signal with FLI1 is 1.14 fold enrichment (6-mer frequency, TF over GST control); in the assay with ELK1 it was 1.04 fold enrichment (6-mer frequency, TF over GST control); with GABPA, 1.16 fold enrichment (6-mer frequency, TF over GST control); in the assay with ERG, 1.07 fold enrichment (6-mer frequency, TF over GST control); with ELF1, 1.16 fold enrichment (6-mer frequency, TF over GST control); in the assay with EHF, 1.2 fold enrichment (6-mer frequency, TF over GST control). Besides, the binding signal in the assay with SPI1 is 1.32 fold enrichment (6-mer frequency, TF over GST control); with SPIB it was 1.19 fold enrichment (6-mer frequency, TF over GST control); with ELK3 it was 1.17 fold enrichment (6-mer frequency, TF over GST control).
As for GCTTTC, the binding signal with FLI1 was 1.27 fold enrichment (6-mer frequency, TF over GST control); with ELK1 it was 1.22 fold enrichment (6-mer frequency, TF over GST control); in the assay with GABPA it was 1.3 fold enrichment (6-mer frequency, TF over GST control); in the assay with ERG, 1.28 fold enrichment (6-mer frequency, TF over GST control); with ELF1, 1.32 fold enrichment (6-mer frequency, TF over GST control); with EHF it was 1.34 fold enrichment (6-mer frequency, TF over GST control). Further, the binding signal with SPI1 was 1.28 fold enrichment (6-mer frequency, TF over GST control); with SPIB it was 1.27 fold enrichment (6-mer frequency, TF over GST control); in the assay with ELK3 it was 1.38 fold enrichment (6-mer frequency, TF over GST control).
CCTTAC: the binding signal with FLI1 is 1.31 fold enrichment (6-mer frequency, TF over GST control); in the assay with ELK1, 1.35 fold enrichment (6-mer frequency, TF over GST control); in the assay with GABPA, 1.37 fold enrichment (6-mer frequency, TF over GST control); with ERG, 1.31 fold enrichment (6-mer frequency, TF over GST control); in the assay with ELF1, 1.34 fold enrichment (6-mer frequency, TF over GST control); with EHF, 1.28 fold enrichment (6-mer frequency, TF over GST control). Moreover, the binding signal was 1.28 fold enrichment (6-mer frequency, TF over GST control) with SPI1; 1.33 fold enrichment (6-mer frequency, TF over GST control) in the assay with SPIB; 1.22 fold enrichment (6-mer frequency, TF over GST control) with ELK3.
Consider ATATAG, for which the binding signal in the assay with FLI1 is 1.15 fold enrichment (6-mer frequency, TF over GST control); with ELK1, 1.17 fold enrichment (6-mer frequency, TF over GST control); with GABPA, 1.29 fold enrichment (6-mer frequency, TF over GST control); with ERG, 1.19 fold enrichment (6-mer frequency, TF over GST control); with ELF1, 1.17 fold enrichment (6-mer frequency, TF over GST control); in the assay with EHF it was 1.22 fold enrichment (6-mer frequency, TF over GST control). Also, the binding signal with SPI1 was 1.2 fold enrichment (6-mer frequency, TF over GST control); in the assay with SPIB it was 1.2 fold enrichment (6-mer frequency, TF over GST control); with ELK3, 1.23 fold enrichment (6-mer frequency, TF over GST control).
